{
  "source": "PubChem BioAssay",
  "note": "Activity calls are given as the source filed them. The rule behind the calls is not given here.",
  "data": [
    {"target": "Pantothenate synthetase (Mycobacterium tuberculosis (strain ATCC 25618 / H37Rv)) (UniProt P9WIL5)", "sequence (P9WIL5 whole entry, looked up)": "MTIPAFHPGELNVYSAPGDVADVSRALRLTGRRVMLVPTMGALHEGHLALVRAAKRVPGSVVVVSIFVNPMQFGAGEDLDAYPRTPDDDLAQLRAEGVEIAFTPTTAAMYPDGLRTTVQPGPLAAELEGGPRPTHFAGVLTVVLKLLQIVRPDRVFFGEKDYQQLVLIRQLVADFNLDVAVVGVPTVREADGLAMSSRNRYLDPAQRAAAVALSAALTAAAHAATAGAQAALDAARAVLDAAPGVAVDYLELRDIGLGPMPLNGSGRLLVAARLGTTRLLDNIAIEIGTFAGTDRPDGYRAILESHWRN", "assay": "Coupled enzyme confirmation of inhibitors against recombinant Mtb PanC (AID 375);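 note: 0% = full reaction with vehicle and 100% = no enzyme background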", "settings": "coupled enzyme assay; at 10 µM, active compounds read high", "values": [
      {"compound": "CCOc1ccc(S(=O)(=O)Nc2ccc(Cl)cn2)c(C)c1C", "inhibition": "0% (inactive)"},
      {"compound": "C=C(C)COc1ccc(-c2n[nH]c(C)c2-c2ccccc2)c(O)c1", "inhibition": "0% (inactive)"},
      {"compound": "CCOC(=O)N1CCN(C(=O)CN2C(=O)COc3ccc(C)cc32)CC1", "inhibition": "6% (inactive)"},
      {"compound": "Cc1c(C)c2cc(Cl)c(O)c(CN3CCCCC3)c2oc1=O", "inhibition": "1% (inactive)"},
      {"compound": "O=C(Nc1nc(-c2ccc(S(=O)(=O)N3CCCC3)cc2)cs1)C1COc2ccccc2O1", "note": "(stereo not given)", "inhibition": "0% (inactive)"},
      {"compound": "CCOC(=O)Nc1ccc2c(CN3C(=O)NC4(CCCC4)C3=O)cc(=O)oc2c1", "inhibition": "2% (inactive)"},
      {"compound": "Cc1ccnc(SCCn2c(N3CCN(Cc4ccccc4)CC3)nc3c2c(=O)[nH]c(=O)n3C)n1", "inhibition": "0% (inactive)"},
      {"compound": "COCCCN1C(=O)C(=O)/C(=C(/O)c2ccc(OCC(C)C)cc2C)C1c1cccnc1", "note": "(stereo not given)", "inhibition": "0% (inactive)"},
      {"compound": "O=C(Nc1ccccc1)c1cnc2n(c1=O)CCS2", "inhibition": "0% (inactive)"},
      {"compound": "COc1ccccc1N(CC(=O)NCc1ccccc1)S(C)(=O)=O", "inhibition": "0% (inactive)"},
      {"compound": "CCN(CC)CC#CCOC(=O)C(O)(c1ccccc1)C1CCCCC1", "note": "(stereo not given)", "inhibition": "1% (inactive)"},
      {"compound": "O=C(O)Cn1cc(C(=O)c2ccco2)c2ccccc21", "inhibition": "4% (inactive)"},
      {"compound": "Cc1cc(NC(=O)COc2cccc(Oc3ccccc3)c2)no1", "inhibition": "8% (inactive)"},
      {"compound": "CCOC(=O)c1c(N)sc(C(=O)N2CCOCC2)c1C", "inhibition": "4% (inactive)"},
      {"compound": "CCOc1ccc(-c2noc(-c3ccncc3)n2)cc1OCC", "inhibition": "4% (inactive)"},
      {"compound": "O=C(c1cnc2sccn2c1=O)N1CCc2ccccc2C1", "inhibition": "0% (inactive)"},
      {"compound": "COCCCN1C(=O)C(O)=C(C(C)=O)C1c1ccccn1", "note": "(stereo not given)", "inhibition": "3% (inactive)"},
      {"compound": "O=C(CSc1nccn1Cc1ccccc1)Nc1nccs1", "inhibition": "0% (inactive)"},
      {"compound": "COc1cccc(CC(=O)Nn2c(C)nc3ccccc3c2=O)c1", "inhibition": "2% (inactive)"},
      {"compound": "CC(=O)[C@@]1(O)CC[C@H]2[C@@H]3C[C@H](C)C4=CC(=O)C=C[C@]4(C)[C@@]3(F)[C@@H](O)C[C@@]21C", "inhibition": "6% (inactive)"},
      {"compound": "CSc1nc(N2CCOCC2)c2c(c1C#N)CCCCC2", "inhibition": "0% (inactive)"},
      {"compound": "N#Cc1ccccc1NC(=O)CSc1nnc(-c2ccccc2)n1-c1ccccc1", "inhibition": "0% (inactive)"},
      {"compound": "Cc1ccc(NC(=O)CSc2nnc(Cc3cccn3C)n2-c2ccc(F)cc2)cc1", "inhibition": "6% (inactive)"},
      {"compound": "COc1cccc(Cn2c(Oc3ccccc3)nc3c2c(=O)n(C)c(=O)n3C)c1", "inhibition": "0% (inactive)"},
      {"compound": "Cc1cc(C)cc(N2CCCn3c2nc2c3c(=O)n(CCN3CCOCC3)c(=O)n2C)c1", "inhibition": "7% (inactive)"},
      {"compound": "O=C(Cn1ccc2ccccc2c1=O)Nc1ccc2c(c1)OCO2", "inhibition": "6% (inactive)"},
      {"compound": "Cc1ccc(-c2nc3cc(N)ccc3o2)cc1", "inhibition": "0% (inactive)"},
      {"compound": "CC(=O)CCc1ccc(OCCCCn2cncn2)cc1", "inhibition": "0% (inactive)"},
      {"compound": "COc1cccc(NC(=O)CN2CCN(c3ccccc3F)CC2)c1", "inhibition": "4% (inactive)"},
      {"compound": "COc1ccc(CNc2nc(NCc3ccc(OC)cc3)n(S(C)(=O)=O)n2)cc1", "inhibition": "0% (inactive)"},
      {"compound": "CCCC1(CCC)NC(=O)NC1=O", "inhibition": "0% (inactive)"},
      {"compound": "CCc1nnc(NC(=O)C2CCN(c3nccc(C)n3)CC2)s1", "inhibition": "8% (inactive)"},
      {"compound": "c1ccc2c(c1)sc1nnnn12", "inhibition": "12% (inactive)"},
      {"compound": "O=C(Nc1ccc(N2CCCC2=O)cc1)c1cccc(F)c1", "inhibition": "4% (inactive)"},
      {"compound": "Cn1nnnc1SCc1cn2cccnc2n1", "inhibition": "0% (inactive)"},
      {"compound": "CC(=O)N(CCN(C(C)=O)c1ccccc1)c1ccccc1", "inhibition": "0% (inactive)"},
      {"compound": "CCCc1cc(C(=O)Nc2ccccc2SC)no1", "inhibition": "0% (inactive)"},
      {"compound": "Cc1cc(C)nc(SCc2nnc(SCc3ccccc3Cl)o2)n1", "inhibition": "0% (inactive)"},
      {"compound": "CC(=O)c1ccc(OCC(O)CN2CC(C)OC(C)C2)cc1", "note": "(stereo not given)", "inhibition": "0% (inactive)"},
      {"compound": "COc1cc2c(cc1OC)CN(C(=O)CSc1nnc3scc(-c4ccccc4)n13)CC2", "inhibition": "0% (inactive)"}
    ]}
  ]
}
